Reference: PubChem BioAssay AID940 (Emory University Molecular Libraries Screening Center, 2007)
Values joined by “and” are separate entries in the source; they are usually repeats but may differ in a detail not shown here. Equal values may be shown once. Among all 260,000 compounds or so, about 2,200 (0.85%) were called active.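 The calls were made as follows: active = compounds whose cAMP rise, as percent of the full-agonist control response, exceeds 60; inactive = the rest.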 Many of the other results were omitted from the sample, so actives are more common in it than they were. Where a structure was tested more than once in an assay, its records may differ in their call.

The compounds below were run against Prostaglandin E2 receptor EP2 subtype (Homo sapiens) (UniProt P43116) (assay: modulation of human EP2 prostaglandin signaling – cell-based, HTRF cAMP, PGE2 stimulation, primary screen (AID 940;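 also: rat C6 glioma line stably carrying human EP2 under a CMV promoter; the protocol text gives 20 µM as final concentration; 100% = response of wells given 1 µM PGE2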)). Details: EP2-expressing cells, cAMP HTRF FRET, PGE2 co-stimulation; at 25 µM; stronger effect = higher value.
Sequence of Prostaglandin E2 receptor EP2 subtype (Homo sapiens) (P43116 whole entry, looked up): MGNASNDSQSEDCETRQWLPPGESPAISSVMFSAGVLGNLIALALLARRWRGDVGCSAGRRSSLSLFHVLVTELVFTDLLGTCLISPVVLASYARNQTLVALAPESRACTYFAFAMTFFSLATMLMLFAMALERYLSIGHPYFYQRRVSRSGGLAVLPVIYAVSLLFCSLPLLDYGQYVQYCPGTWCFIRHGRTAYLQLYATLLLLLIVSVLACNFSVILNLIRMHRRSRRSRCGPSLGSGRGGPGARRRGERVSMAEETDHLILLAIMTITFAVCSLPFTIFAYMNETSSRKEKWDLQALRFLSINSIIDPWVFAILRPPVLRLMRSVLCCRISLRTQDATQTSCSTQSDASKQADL

| Compound | induction |
| --- | --- |
| O=C(Nc1cccc2ccccc12)C1CCN(C(=O)c2cccc(Cl)c2)CC1 | -52% (inactive) |
| Clc1c(-c2nnc(-c3ccc(N4CCOCC4)cc3)o2)sc2ccccc12 | -13.2% (inactive) |
| C=CCn1cnc2sc(C)c(-c3ccc(Cl)cc3)c2c1=O | 72.1% (active) |
| COc1ccc(C2CC(c3cccs3)=NN2c2ccccc2)cc1 (stereo unspecified) | 21.6% (inactive) |
| COc1ccc(CNC(=O)CCSc2nc(-c3ccco3)cc(C(F)(F)F)n2)cc1OC | -21.3% (inactive) |
| COc1ccc(C2CC(c3cccs3)=Nc3ccccc3S2)cc1OC (stereo unspecified) | 61.9% (active) |
| CN1CCN(C(c2ccccc2Cl)c2nnnn2C2CCCCC2)CC1 (stereo unspecified) | -13.7% (inactive) |
| CC(=O)Nc1c[nH]c(=O)[nH]c1=O | -5.98% (inactive) |
| Cn1nnc2cc(NC(=O)Nc3ccc(F)cc3)ccc21 | -20.8% (inactive) |
| N#Cc1c(-c2ccc(F)cc2)cc(C2CC2)nc1SCC(=O)c1cccs1 | 63% (active) |
| COc1ccc(OC)c(C(=O)CSc2ncnc3c2cnn3-c2ccccc2C)c1 | 44.3% (inactive) |
| CSc1nc(O)c(C2CCCCC2)c(=O)[nH]1 | -1.22% (inactive) |
| CC(C)(C)NC(=O)C(=O)NN=C1CCCCCCC1 | 27.3% (inactive) |
| Cc1ccc(N(C(=O)Cn2nnc3ccccc32)C(C(=O)NC2CCCC2)c2ccsc2)cc1 (stereo unspecified) | 20.6% (inactive) |
| Cc1cc(C)c2cc(C(c3nnnn3C(C)(C)C)N3CCCc4ccccc43)c(=O)[nH]c2c1 (stereo unspecified) | 26.2% (inactive) |
| CC(C)NC(=S)N1CCN(C(c2ccccc2)c2ccccc2)CC1 | 21.2% (inactive) |
| Clc1ccc(C=Nc2ccc3c(c2)Cc2ccccc2-3)c(Cl)c1 | 6.77% (inactive) |
| COC(=O)CSc1nc2c(c(C3CC=CCC3)c1C#N)CCC2 (stereo unspecified) | 68.1% (active) |
| CCOc1ccc(/C=N/NC(=O)C(C)Sc2ccccn2)cc1OCC (stereo unspecified) | 13.9% (inactive) |
| CC[C@H]1OC(=O)[C@H](C)[C@@H](O[C@H]2C[C@@](C)(OC)[C@@H](O)[C@H](C)O2)[C@H](C)[C@@H](O[C@@H]2O[C@H](C)C[C@H](N(C)C)[C@H]2O)[C@](C)(O)C[C@@H](C)[C@@H]2N[C@@H](COCCOC)O[C@H]([C@H]2C)[C@]1(C)O | 64.2% (active) and 17.8% (inactive) |
| COc1cccc(NC(=O)C(C#N)Cc2cccnc2)c1 (stereo unspecified) | 2.36% (inactive) |
| Cc1oc2c(c1CC(=O)NCc1noc(-c3ccccc3)n1)C(=O)CC(C)(C)C2 | -16.5% (inactive) |
| COc1cc(CN2CCN(C(=O)c3cc(OC)c(OC)c(OC)c3)CC2)cc(OC)c1O | -32.7% (inactive) |
| CCC(=O)Oc1cccc(C(=O)Nc2ccc(-c3nnc(-c4ccco4)o3)cc2)c1 | -19% (inactive) |

| Compound | induction |
| --- | --- |
| COc1ccc(N2CCN(C(c3ccccc3)c3nnnn3Cc3cccs3)CC2)cc1 (stereo unspecified) | 21.1% (inactive) |
| COC(=O)CSc1nc(C2CC2)nc2ccccc12 | 4.21% (inactive) |
| O=C(NCc1nc(-c2cccnc2)n[nH]1)C(c1ccccc1)C1CCCCC1 (stereo unspecified) | 24.6% (inactive) |
| COc1cc(C2C(C#N)=C(N)Oc3c2c(C)nn3-c2ccccc2)ccc1OCC#N (stereo unspecified) | -22.9% (inactive) |
| COC(=O)c1sccc1NC(=O)COc1ccc(Cl)cc1 | 61.7% (active) |
| CC(C)Cc1nc(Cl)c(C#N)c2c1CCC2 | 6.62% (inactive) |
| COc1ccc(CN2CCCCC2C)cc1OC (stereo unspecified) | 1.32% (inactive) |
| CC1CCN(c2nc3c(c(=O)[nH]2)CCN(Cc2cn(CC(=O)O)c4ccccc24)C3)CC1 | -3.4% (inactive) |
| CCc1c(C)nc(NC2CCN(C(=O)c3cccc(N(C)C)c3)CC2)[nH]c1=O | -19.1% (inactive) |
| Cc1nc2nc(N)ccc2c(C)c1C | -9.42% (inactive) |
| Cc1ccc(NC(=O)CSc2nnnn2-c2ccc3c(c2)OCO3)cc1 | -41.6% (inactive) |
| Cc1cc(-c2cccs2)nc(-n2cccc2)n1 | 62.7% (active) |
| CC(C)NC(=S)NN=C1CCCCCCCCCCC1 | 68.3% (active) |
| O=C(Nc1ccccc1N1CCN(c2ccccc2)CC1)c1cccc(F)c1 | 48.5% (inactive) |
| COc1cc(/C=C/C(=O)N2c3ccccc3Sc3ccc(C(F)(F)F)cc32)cc(OC)c1OC | 4.97% (inactive) |
| Cc1ccccc1-n1c(SCC(=O)N2CCCCCC2)nnc1-c1cccnc1 | -15.5% (inactive) |
| CC(=O)Nc1nonc1-c1nc2ccccc2n1Cc1ccccn1 | 4.24% (inactive) |
| Cc1ccc(CN(Cc2cc3c(C)ccc(C)c3[nH]c2=O)Cc2nnnn2C2CCCC2)cc1 | 38.9% (inactive) |
| CCOC(=O)CNC(=O)CSc1nnnn1-c1cc(C)ccc1C | -4.73% (inactive) |
| O=C(CSc1nnc(-c2ccccc2)o1)N1CCOCC1 | 1.42% (inactive) |
| CCCc1cc(-c2n[nH]c(=S)n2Cc2ccccc2)cs1 | 87.8% (active) |
| CC(C)(C)c1nc2ccccc2c(=O)n1N1C(=O)c2ccccc2C1=O | 65.2% (active) |
| CN(C)c1ccc(/C=N/N(Cc2ccccc2)c2ccccc2)cc1 | 23.9% (inactive) |
| Cc1n[nH]c(=S)n1/N=C/c1ccc(Br)o1 | -3.02% (inactive) |

| Compound | induction |
| --- | --- |
| c1ccc(C(c2ccccc2)N2CCN(Cc3nnnn3C3CCCCC3)CC2)cc1 | 56.5% (inactive) |
| O=c1c2ccccc2c(-c2ccccc2)nn1Cc1ccccc1 | 66.7% (active) |
| COC(=O)c1c(NC(=O)C(C)C)sc(C(=O)Nc2cc(C)ccc2C)c1C | 62% (active) |
| COc1ccc(C2(NCc3ccccc3-n3cccn3)CC2)cc1 | 7.61% (inactive) |
| Cc1ccc(NC(=S)N(Cc2ccco2)C(C)c2cccs2)cc1 (stereo unspecified) | 44.2% (inactive) |
| CC1(C)Cc2nc3sc4c(SCC(=O)NC(c5ccccc5)c5ccccc5)ncnc4c3cc2CO1 | 70.1% (active) |
| CN(C(=O)CSc1nc(C2CC2)nc2ccccc12)c1nc(-c2ccccc2)cs1 | 0.29% (inactive) |
| Cn1c(C(=O)O)ccc1S(=O)(=O)N(Cc1ccccc1)Cc1ccccc1 | 21.3% (inactive) |
| COc1ccc(Cn2nnnc2CN(Cc2cc3cc(C)ccc3[nH]c2=O)C2CCCCC2)cc1 | 30.9% (inactive) |
| Cc1ccc(C(=O)c2c(NC(=O)c3ccccc3)sc(C)c2C)cc1 | 8.95% (inactive) |
| O=c1c2ccccc2c(-c2ccc(Br)cc2)nn1Cc1ccccc1 | 71.6% (active) |
| O=C(Nc1nnc(SCC(=O)N2CCCCC2)s1)c1ccco1 | -9.97% (inactive) |
| Cc1nc2ccccc2c(C)c1C(=O)c1ccc(F)cc1 | 11.7% (inactive) |
| CC(c1ccccc1)n1c(Br)nc2c1c(=O)n(C)c(=O)n2C (stereo unspecified) | -1.23% (inactive) |
| CC1(C)C2CCC1(C)C(OC(=O)CCn1ccnc1)C2 (stereo unspecified) | -7.75% (inactive) |
| COCC(=O)Nc1nnc(Cc2ccccc2)s1 | -1.1% (inactive) |
| C#CCSc1nnc(-c2sc3ccccc3c2Cl)o1 | 40.2% (inactive) |
| CCSc1nnc(-c2cc3c(s2)-c2ccccc2CC3)o1 | 63.3% (active) |
| COc1cc2[nH]c(=O)c(C(=O)NCc3ccc4c(c3)OCO4)c(O)c2cc1OC | 4.8% (inactive) |
| CC1Cc2ccccc2N1C(=O)c1cc2sccc2n1Cc1ccccc1 (stereo unspecified) | 54.1% (inactive) |
| CCNC(=O)c1c(O)c2cccc3c2n(c1=O)CC3 | 60.8% (active) |
| COc1ccc(-c2csc(N3N=C(C)CC3=O)n2)cc1 | -82.9% (inactive) |
| C=CCNc1nc(-c2sc(NC(=O)c3ccccc3)nc2C)cs1 | -131% (inactive) |
| CCCOC(=O)Cn1cnc2sc(C)c(-c3ccc(Cl)cc3)c2c1=O | 27.2% (inactive) |

| Compound | induction |
| --- | --- |
| Cc1ccc(Nc2ccc(C(N)=O)cc2[N+](=O)[O-])cc1 | -57.7% (inactive) |
| Cn1c(=O)c2c(nc(SCC(=O)Nc3ccccc3N3CCCCC3)n2C)n(C)c1=O | 67.3% (active) and 23.3% (inactive) |
| COc1ccccc1NC(=O)Cn1nc(C)n2c(cc3occc32)c1=O | -27.1% (inactive) |
| C=C(C)Cn1c(N2CCC(C)CC2)nc2c1c(=O)[nH]c(=O)n2C | -6.93% (inactive) |
| CCCNC(=O)C1COc2ccccc2O1 (stereo unspecified) | -4.2% (inactive) |
| C=CC1(C)CC(=O)C2(O)C(C)(O1)C(OC(C)=O)C(O)C1C(C)(C)CCC(O)C12C (stereo unspecified) | 102% (active) |
| Cc1ccccc1C(=O)Nc1ccccc1Sc1ccccc1 | 73.8% (active) |
| c1ccc(-c2cc(N3CCCCC3)c3ccccc3n2)cc1 | 40.2% (inactive) |
| CN1CC(c2ccccc2)C2(CCN(Cc3ccccc3)CC2)C1 (stereo unspecified) | -9.74% (inactive) |
| COc1ccc(CN(Cc2cc3c(cc2OC)OCO3)CC2CCCO2)c(OC)c1 (stereo unspecified) | -3.15% (inactive) |
| Cc1cc(C)nc(Nc2cc([N+](=O)[O-])ccc2C)n1 | -8.66% (inactive) |
| O=C(Nc1ccccc1F)c1ccccc1-c1ccccc1 | 33.6% (inactive) |
| Cc1noc(C)c1CSCC(=O)Nc1nc2ccc(Oc3ccccc3)cc2s1 | -9.73% (inactive) |
| CNc1ncnc2c1ncn2[C@@H]1O[C@H](CO)[C@H](O)C1O (stereo partly specified) | 15.2% (inactive) |
| CSc1nc2ccccc2c(=O)n1Cc1ccc(F)cc1 | 80.8% (active) |
| Cc1cccc(-n2c(C)c3c(C)nnc(C)c3c2C)c1 | -24.2% (inactive) |
| CCC(C)NC(=O)CSc1nc2cc3c(cc2cc1C#N)OCCO3 (stereo unspecified) | 33.9% (inactive) |
| c1cncc(-c2nnc3n2C2(CCCCC2)Cc2ccccc2-3)c1 | 16.9% (inactive) |
| CC(C)Cc1nc(N2CCOCC2)c(C#N)c2c1CCC2 | 64% (active) |
| O=C(CCn1c(SCC(=O)c2ccccc2)nc2ccccc2c1=O)NCc1ccc(F)cc1 | 11.2% (inactive) |
| CCOC(=O)c1c(-c2cccc(C)c2)csc1NC(=O)c1c(-c2ccccc2)noc1C | 34.1% (inactive) |
| CCOC(=O)CC(=O)CSc1nc(-c2ccccc2)cc(-c2ccc(Cl)cc2)c1C#N | 9.52% (inactive) |
| O=C(Nc1ccccc1N1CCN(C(=O)c2ccccc2)CC1)c1ccc2c(c1)OCO2 | -6.37% (inactive) |
| C/C(=N\NC(=S)NC(C)C)c1ccc(C(C)(C)C)cc1 | 8.13% (inactive) |
